High-throughput results (PubChem)
IMPase Li cell: qHTS Assay for Identifying the Cell-Membrane Permeable IMPase Inhibitors: Potentiation with Lithium. CHO-M1 cells, IP1 TR-FRET (IP-One), carbachol + lithium. Potency, µM (doses to about 59.4 µM), for inactives: at the top dose activity, negative = IMPase inhibition, actives largely listed as inhibitors. hit rate 0.35% among 210,000;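 note: IP1 builds up when IMPase is blocked and the TR-FRET signal falls; potency is the fitted concentration of half-maximal effect; plate controls were basal vehicle for no effect and high inhibitor control for full effect; nearly all actives have a fitted effect of over 50% in size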
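Readout is a homogeneous TR-FRET IP1 immunoassay (Ex 320, Em 665 and 620), where raised cytosolic IP1 lowers signal. Cells were CHO-M1 treated 30 min at 37C with test compounds plus a little lithium; AC50 values came from Hill-equation fitting.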
IMPase inh: qHTS Assay for Identifying the Cell-Membrane Permeable IMPase Inhibitors; CHO-M1 cells, IP1 accumulation, HTRF TR-FRET ratio; 120,000 tested, under 10 active; Inositol monophosphatase 1 (Rattus norvegicus), P97697; AID 901, 2007; inhibition (IP1 accumulation), % at 46.1 µM; active = well fitted curve in the direction sought with a large enough effect in the signal ratio, not every such curve was filed as active; inconclusive = small, poorly fitted or top-dose-only effect, or a change in a side signal; inactive = no such curve, though single readings can be large or run the other way; the % refers to the signal ratio;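 note: cells stimulated with carbachol in lithium chloride buffer; plate controls were DMSO basal wells for no effect and reference inhibitor wells for full effect; higher means more IMPase inhibition seen as more IP1 and lower FRET ratio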
Target sequence (P97697 whole entry, looked up): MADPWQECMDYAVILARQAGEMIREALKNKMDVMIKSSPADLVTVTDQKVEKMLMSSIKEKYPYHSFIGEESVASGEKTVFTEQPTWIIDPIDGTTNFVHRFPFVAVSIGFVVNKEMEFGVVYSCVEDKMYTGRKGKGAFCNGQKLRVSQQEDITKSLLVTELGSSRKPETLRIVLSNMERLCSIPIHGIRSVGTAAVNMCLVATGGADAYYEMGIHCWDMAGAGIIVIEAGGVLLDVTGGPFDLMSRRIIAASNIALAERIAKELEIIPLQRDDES
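Carbachol-driven Gq signalling in CHO-M1 cells (2000/well) generates IP1. Compounds that block IMPase raise IP1 and so reduce the FRET signal from Eu-anti-IP1 and d2-IP1 after a 10 min room-temperature lysis.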
NPSR antag: qHTS Assay for Antagonists of the Neuropeptide S Receptor: cAMP Signal Transduction. Q6W5P4. CHO-NPSR cells, cAMP TR-FRET, antagonist mode. Potency, µM (series often up to 38.3 µM), for the others: at the top dose activity change, negative = inhibition, actives largely listed as inhibitors. hit rate 1% among 220,000. AID 1461, 2008; note: potency is the fitted concentration of half-maximal effect; nearly all actives have a fitted effect of over 50% in size
Target sequence (Q6W5P4 whole entry, looked up): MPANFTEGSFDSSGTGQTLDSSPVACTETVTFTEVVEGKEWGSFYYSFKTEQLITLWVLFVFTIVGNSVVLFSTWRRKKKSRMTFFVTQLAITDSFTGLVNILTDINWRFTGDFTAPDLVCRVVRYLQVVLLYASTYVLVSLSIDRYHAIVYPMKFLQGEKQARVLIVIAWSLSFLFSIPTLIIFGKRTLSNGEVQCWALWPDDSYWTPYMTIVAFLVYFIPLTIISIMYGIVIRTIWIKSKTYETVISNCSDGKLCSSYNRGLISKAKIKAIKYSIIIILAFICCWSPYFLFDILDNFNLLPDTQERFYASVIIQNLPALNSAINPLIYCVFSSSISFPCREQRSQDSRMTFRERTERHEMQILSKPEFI
* hit, by the source's call; ! = not active in a repeat; [ ] = dose if it differs, or a comment. This excerpt belongs to a sample that is enriched for hits. Unless noted, calls come from the whole dose curve; as a rule, active = well fitted curve in the direction sought with a large enough effect; inconclusive = small, poorly fitted or top-dose-only effect, or another doubt; inactive = no such curve, though single readings can be large; an effect the other way counts as inactive or inconclusive. Unless noted, % is set by controls: 0 for no effect and ±100 for the full control effect.

Results for CCOC(=O)c1sc(NC(=S)NC(=O)c2ccco2)nc1C ?
IMPase Li cell: -8%; IMPase inh: -5; NPSR antag: -51%

How did CC1Cc2cc(/C(O)=C3/C(=O)C(=O)N(CCN4CCOCC4)C3c3cccc(Cl)c3)ccc2O1 (centres undefined) do in these assays?
IMPase Li cell: 6.3µM*; IMPase inh: inconclusive; NPSR antag: 19%[46.1 µM]

Results for COc1ccccc1CN=Cc1[nH]c2ccc(Br)c(Cl)c2c1O ?
IMPase Li cell: 7.1µM*; IMPase inh: inconclusive; NPSR antag: 20%[46.1 µM]

Results for S=c1[nH]nc(-c2cccc(Br)c2)o1 ?
IMPase Li cell: 10µM*; IMPase inh: inconclusive; NPSR antag: 16%[46.1 µM]

How did CCCCSc1cnn(-c2ccccc2)c(=O)c1SCCCC do in these assays?
IMPase Li cell: -24%; IMPase inh: inconclusive; NPSR antag: 13µM*

What do the screens show for `Cn1ccc(/C=N/N=C2/NC(=O)CS2)n1`?
NPSR antag: 9%

How did COc1ccc(OC)c(Nc2nc3ccccc3n3c(C)nnc23)c1 do in these assays?
IMPase inh: 8

Results for CCCCS(=O)(=O)/C=C\C1C2C=CC(C2)C1S(=O)(=O)CCCC (centres undefined) ?
IMPase Li cell: 1%[38.3 µM]; IMPase inh: 3; NPSR antag: -5%[46.1 µM]

How did COC(=O)NNC(=O)COc1ccc2ccccc2c1Br do in these assays?
IMPase Li cell: inconclusive; NPSR antag: -24%

Results for Cc1cc(C)c(O)c(N)c1 ?
IMPase Li cell: 14%; NPSR antag: -4%

What do the screens show for `CCCCOc1cccc(C(=O)Nc2sc3c(c2C(=O)OCC)CCCC3)c1`?
IMPase inh: -11

How did Cc1onc(-c2ccccc2Cl)c1C(=O)Nc1nnc(-c2ccc(Br)cc2)s1 do in these assays?
IMPase Li cell: 8.9µM*; IMPase inh: inconclusive; NPSR antag: 7%[46.1 µM]

How did C=CCNC(=S)NNC(=O)Cn1c(-c2ccccc2)cc(=O)n2ncnc12 do in these assays?
NPSR antag: 13%

How did Oc1c(C(c2ccc(Cl)cc2)N2CCCC2)cc(Cl)c2cccnc12 (centres undefined) do in these assays?
IMPase Li cell: 4%; NPSR antag: -57%

Results for Nc1ccc(-c2nc3ccc(-c4nc5ccc(N)cc5[nH]4)cc3[nH]2)cc1 ?
IMPase Li cell: 10µM*!; IMPase inh: inconclusive; NPSR antag: 5%[46.1 µM]

How did COc1ccc(C[C@H](O)CN2CCOCC2)cc1 do in these assays?
IMPase Li cell: 1%

How did N#C/C(=N\Nc1cccc([N+](=O)[O-])c1)C(=O)c1ccc(Br)cc1 do in these assays?
IMPase Li cell: 20%; NPSR antag: 6.3µM*

What do the screens show for `CCn1c(=O)cc(SCC(=O)NCc2ccc(C)cc2)c2ccccc21`?
IMPase Li cell: -10%[38.3 µM]; IMPase inh: -20; NPSR antag: -6%[46.1 µM]

How did c1ccc(N2CCN(c3cnccn3)CC2)nc1 do in these assays?
IMPase inh: 5; NPSR antag: -6%[46.1 µM]

Results for O=C(OCn1ncc(Br)c(Br)c1=O)c1ccccc1Cl ?
IMPase Li cell: inconclusive; IMPase inh: inconclusive; NPSR antag: 2.5µM*

What do the screens show for `Cc1nc(NCc2ccccc2)c2nc(-c3ccccc3)n(CCN3CCCC3)c2n1`?
IMPase Li cell: 3%

What do the screens show for `COc1ccc(C2N(c3ccc4c(c3)OCCO4)C(=O)C2(F)F)cc1OC` (centres undefined)?
NPSR antag: 3%

How did COc1ccc(-c2cc(-c3ccccc3)c(C#N)c(=S)[nH]2)cc1 do in these assays?
IMPase Li cell: -23%; NPSR antag: 13µM*

Results for Cc1ccc(/C=C/C(=O)c2ccccc(=O)c2O)c(C)c1 ?
IMPase Li cell: 1%; NPSR antag: -18%

How did O=C(CSc1nc2scc(-c3ccccc3)c2c(=O)[nH]1)NC1CCCCC1 do in these assays?
IMPase Li cell: inconclusive; NPSR antag: -12%

What do the screens show for `CCOC(=O)c1c(CSc2ccccc2)n(C)c2ccc(O)c(CN3CCOCC3)c12`?
IMPase Li cell: 10%; NPSR antag: 7.9µM*

What do the screens show for `CCOc1ccc(-n2c(SCC(=O)NCc3ccco3)nnc2-c2c[nH]c3ccccc23)cc1`?
IMPase Li cell: 23%[38.3 µM]; IMPase inh: 6; NPSR antag: 13µM*

Results for C[n+]1cc2c3c(ccc2c2ccc4cc5c(cc4c21)OCO5)OCO3 ?
IMPase Li cell: 50%; IMPase inh: 12[20.6 µM]; NPSR antag: inconclusive

How did CCOC(=O)/C(=C\c1ccc(OC(F)F)cc1)C1=Nn2c(nnc2-c2ccc(Cl)cc2)SC1 do in these assays?
IMPase Li cell: 16%; NPSR antag: 10µM*

How did CC(C)c1cc(=O)oc2c3c4c(cc12)CCCN4CCC3 do in these assays?
IMPase Li cell: -14%[38.3 µM]; IMPase inh: 2; NPSR antag: -1%[46.1 µM]

How did COc1ccc(-c2nc3c(c4c2C[C@H](c2ccccc2)OC4)CN(C(=O)c2cc(I)ccc2F)CC3)c(C)c1 do in these assays?
IMPase Li cell: 3%

Results for O=C(/C=C/c1ccc(Br)cc1)c1ccc(NC2=NCCCS2)cc1 ?
IMPase Li cell: -17%; NPSR antag: inconclusive

How did Clc1ccccc1-c1nccc(NCc2ccccc2)n1 do in these assays?
IMPase Li cell: 17%

What do the screens show for `CNc1ncncc1-c1c(C)noc1C`?
IMPase Li cell: -1%

What do the screens show for `O=C(/C(=C/O)N=Nc1ccccc1)c1cccs1`?
IMPase Li cell: 10%; NPSR antag: 10µM*

Results for COc1ccccc1OCC(=O)Nc1cccc(-c2nnc(-c3ccco3)o2)c1 ?
IMPase Li cell: 12%; NPSR antag: 4%

What do the screens show for `COC(=O)C(CC(C)C)NC(=O)CSc1nc(-c2ccccc2)c(C#N)c(=O)[nH]1` (centres undefined)?
IMPase Li cell: 8.9µM*; IMPase inh: inconclusive; NPSR antag: 7%[46.1 µM]

Results for N=c1c2c(-c3ccccc3)c(-c3ccccc3)n(Cc3ccco3)c2ncn1Cc1ccco1 ?
IMPase Li cell: 27%[38.3 µM]; IMPase inh: 22; NPSR antag: 10µM*

What do the screens show for `O=C(O)CSc1ccc(N=C=S)cc1`?
IMPase Li cell: -5%

How did Cc1ccc(/C(O)=C2\C(=O)C(=O)N(c3cc(C)on3)C2c2cccc(Cl)c2)cc1 (centres undefined) do in these assays?
IMPase Li cell: inconclusive; IMPase inh: -8; NPSR antag: -6%[46.1 µM]
